Results filed as inconclusive are left out. Active and inactive are the calls of the source. The call rests on the fitted dose curve; in most records, active means well fitted curve in the direction sought with a large enough effect in the repeat runs; inconclusive means weak or mixed curves; inactive means no such curve, though single readings can be large; an effect the other way counts as inactive or inconclusive.
The compounds below were run against Voltage-gated inwardly rectifying potassium channel KCNH2 (Homo sapiens) (UniProt Q12809) (assay: Human Ether-a-go-go-Related Gene (hERG) channel small molecule antagonists: fluorescence cell-based qHTS assay (AID 1671200;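 further: hERG-expressing U2OS cells given a thallium stimulus after FluxOR II dye loading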)). Conditions: hERG-U2OS cells, FluxOR thallium flux fluorescence; series mostly up to 76.8 µM; activity change, negative = inhibition: at the top concentration.
In short: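 In this thallium-flux screen, overnight-cultured U2OS cells bearing the channel are dye-loaded in darkness for an hour, rested 10 min at room temperature, and then monitored kinetically at 480/540 nm for two minutes post-stimulus.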
Further: nearly all actives have a fitted effect of over 50% in size.
On the % scale 0 is the no-effect control and ±100 the full control effect.

Sequence of Voltage-gated inwardly rectifying potassium channel KCNH2 (Homo sapiens) (Q12809 whole entry, looked up): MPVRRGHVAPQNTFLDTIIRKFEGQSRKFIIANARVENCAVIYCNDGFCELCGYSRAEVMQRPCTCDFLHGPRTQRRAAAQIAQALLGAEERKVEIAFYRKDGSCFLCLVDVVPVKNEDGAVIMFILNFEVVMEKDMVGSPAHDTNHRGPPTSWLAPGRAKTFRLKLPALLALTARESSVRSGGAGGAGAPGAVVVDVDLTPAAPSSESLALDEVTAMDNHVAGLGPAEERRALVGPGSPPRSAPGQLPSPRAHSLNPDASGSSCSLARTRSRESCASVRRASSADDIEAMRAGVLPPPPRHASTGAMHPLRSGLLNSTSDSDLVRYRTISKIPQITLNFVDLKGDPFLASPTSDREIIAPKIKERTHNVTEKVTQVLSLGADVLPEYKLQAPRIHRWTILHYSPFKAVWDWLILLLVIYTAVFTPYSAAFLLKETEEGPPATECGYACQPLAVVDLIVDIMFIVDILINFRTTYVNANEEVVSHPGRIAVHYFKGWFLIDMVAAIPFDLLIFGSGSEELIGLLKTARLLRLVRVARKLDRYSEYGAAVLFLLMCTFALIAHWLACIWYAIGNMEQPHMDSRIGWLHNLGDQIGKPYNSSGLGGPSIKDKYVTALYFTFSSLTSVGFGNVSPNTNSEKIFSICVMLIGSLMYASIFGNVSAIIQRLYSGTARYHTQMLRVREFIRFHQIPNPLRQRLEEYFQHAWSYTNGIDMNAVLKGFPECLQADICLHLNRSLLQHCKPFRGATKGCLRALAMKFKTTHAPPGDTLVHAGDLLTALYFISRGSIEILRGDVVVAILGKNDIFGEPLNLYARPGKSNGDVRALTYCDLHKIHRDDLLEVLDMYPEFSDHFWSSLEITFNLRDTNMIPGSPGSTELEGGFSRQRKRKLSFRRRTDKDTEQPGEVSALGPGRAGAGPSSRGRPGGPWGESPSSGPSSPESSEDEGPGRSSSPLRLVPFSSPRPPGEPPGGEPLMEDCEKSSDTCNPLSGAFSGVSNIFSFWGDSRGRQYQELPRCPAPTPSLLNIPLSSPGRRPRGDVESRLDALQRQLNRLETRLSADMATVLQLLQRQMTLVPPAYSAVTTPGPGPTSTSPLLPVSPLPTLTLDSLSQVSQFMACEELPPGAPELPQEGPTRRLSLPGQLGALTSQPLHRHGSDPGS

Compound	activity change, negative = inhibition
CCc1nn(C2CCCCC2)c2cc(C3(C#N)CCC(C(=O)O)CC3)ccc12 (centres undefined)	-11.1% (inactive)
OCC1CC2CC1C1CCC(CO)C21 (centres undefined)	0.498% (inactive)
CC(C)CCCCCCOC(=O)c1ccc(C(=O)OCCCCCCC(C)C)c(C(=O)OCCCCCCC(C)C)c1	5.06% (inactive)
O=C(O)Cc1cc(I)c(Oc2ccc(O)c(I)c2)c(I)c1	21% (inactive)
CC(C)=CCCC(C)CC=O (centres undefined)	-2.4% (inactive)
CC1CCc2cc(F)cc3c(=O)c(C(=O)O)cn1c23 (centres undefined)	9.14% [at 35.3 µM] (inactive)
NCCCOCCOCCOCCCN	-2.17% (inactive)

Each compound was assayed against Cytochrome P450 3A4 (Homo sapiens) (UniProt P08684) (assay: Cytochrome P450 Family 3 Subfamily A Member 4 (CYP3A4) small molecule antagonists: luciferase reporter qHTS assay (AID 1671201)). Conditions: P450-Glo CYP3A4 enzyme, luciferin luminescence, 1 h; series mostly up to 115 µM; activity change, negative = inhibition: at the top concentration.
In short: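 CYP3A4 activity was followed with a P450-Glo proluciferin substrate. Test compounds in DMSO were preincubated 10 min; NADPH regeneration then ran 1 h, and light output was read 20 min after detection reagent.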

Sequence of Cytochrome P450 3A4 (Homo sapiens) (P08684 whole entry, looked up): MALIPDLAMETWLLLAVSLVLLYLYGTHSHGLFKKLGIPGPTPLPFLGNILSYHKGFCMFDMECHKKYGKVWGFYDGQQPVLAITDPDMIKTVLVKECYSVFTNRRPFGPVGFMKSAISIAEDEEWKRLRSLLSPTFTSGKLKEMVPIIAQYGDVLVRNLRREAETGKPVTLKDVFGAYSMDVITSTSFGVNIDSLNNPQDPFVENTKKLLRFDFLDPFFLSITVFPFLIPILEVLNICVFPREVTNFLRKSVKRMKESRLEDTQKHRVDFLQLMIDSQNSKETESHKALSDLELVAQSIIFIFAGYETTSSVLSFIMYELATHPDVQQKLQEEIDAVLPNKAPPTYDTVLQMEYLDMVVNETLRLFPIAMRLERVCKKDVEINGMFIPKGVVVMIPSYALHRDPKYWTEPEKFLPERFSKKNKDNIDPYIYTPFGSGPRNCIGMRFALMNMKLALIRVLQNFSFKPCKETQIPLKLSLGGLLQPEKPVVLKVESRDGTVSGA

Compound	activity change, negative = inhibition	Potency
O=CNc1ccccc1	2.49% (inactive)	–
CCOC(=S)SSC(=S)OCC	0.73% (inactive)	–
CC(=O)Nc1ccc(/C=N/NC(N)=S)cc1	-6.28% [at 52.9 µM] (inactive)	–
CNCC[C@@H](Oc1ccccc1C)c1ccccc1	-30.6% [at 52.9 µM] (inactive)	–
Cn1sccc1=O	–	inactive
CCCCOc1ccc(CC(=O)NO)cc1	-0.485% [at 52.9 µM] (inactive)	–
CC(=O)/C(C)=C/C1C(C)=CCCC1(C)C (centres undefined)	1.37% (inactive)	–
ClC(Cl)(Cl)c1ccc(C(Cl)(Cl)Cl)cc1	63.4% (inactive)	–
CCOC(=O)CC(=O)c1cc(F)c(Cl)nc1Cl	82.4% (inactive)	–
N=C(N=C(N)N)N1CCOCC1	6.68% [at 52.9 µM] (inactive)	–
NC[C@H]1O[C@H](O[C@H]2[C@H](O)[C@@H](O[C@H]3O[C@H](CO)[C@@H](O)[C@H](N)[C@H]3O)[C@H](N)C[C@@H]2N)[C@H](O)[C@@H](O)[C@@H]1O	8.95% [at 10.5 µM] (inactive)	–
Cc1cc(C)c(S(=O)(=O)O)cc1N=Nc1cc(S(=O)(=O)O)c2ccccc2c1O	5.7% (inactive)	–
CC1=CC(=O)/C(=C(/C)O)C(=O)O1	-19.6% (inactive)	–
CC(=O)/C=C/C1C(C)=CCCC1(C)C (centres undefined)	11.1% (inactive)	–
O=c1[nH]cnc2ccccc12	-3.63% (inactive)	–
CC(=O)OC/C=C/c1ccccc1	-1.51% (inactive)	–
C[C@H](CCC(=O)O)[C@H]1CC[C@H]2[C@@H]3[C@H](O)C[C@@H]4C[C@H](O)CC[C@]4(C)[C@H]3CC[C@]12C	-21.4% (inactive)	–
CCc1nn(C2CCCCC2)c2cc(C3(C#N)CCC(C(=O)O)CC3)ccc12 (centres undefined)	16.7% (inactive)	–
OCC1CC2CC1C1CCC(CO)C21 (centres undefined)	-0.545% (inactive)	–
CCCCOc1cc(C(=O)OCCN(CC)CC)ccc1N	-15.5% [at 52.9 µM] (inactive)	–
CC(C)CCCCCCOC(=O)c1ccc(C(=O)OCCCCCCC(C)C)c(C(=O)OCCCCCCC(C)C)c1	-8.37% (inactive)	–
NCCCOCCOCCOCCCN	-32.7% (inactive)	–

Reference: PubChem BioAssay (Tox21)
